Source: PubChem (National Center for Advancing Translational Sciences (NCATS))
Compounds with a hit are over-represented: about 6.8% of the library has one in this group of screens.
KB-V1 MDR tox: KB-V1 MDR subline cytotoxicity | KB-V1 MDR cells viability, CellTiter-Glo, 72 h | Potency, µM (series often up to 46.1 µM), usual class: cytotoxic | 400,000 compounds, 3.4% hits; also: % is scaled to controls: 0 for no effect and ±100 for the full control effect; nearly all actives have a fitted effect of over 60% in size
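Drug-selected KB-V1 cells, grown in DMEM lacking phenol red with 10% FBS, receive compound titrations; after three days at 37 degrees C, surviving cell ATP is quantified by CellTiter-Glo luminescence and responses normalized and curve-fitted.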
PINK1 expr mod: PINK1 expression modulation. PINK1 immunofluorescence, high-content cytometry, 24 h. Potency, µM (series often up to 76.6 µM), for inactives: at the highest dose activation (PINK1 increase), actives largely listed as activators. 410,000 compounds, 0.2% hits; active = well fitted activation curve with a large enough effect; inconclusive = small, poorly fitted or top-dose-only effect; cell line not stated here; also: % of control where 0% means no effect; nearly all actives have a fitted effect of over 65% in size
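Readout is PINK1 immunofluorescence, quantified alongside mitochondrial, cell and nuclear markers by laser-scanning microplate cytometry. Cells from a stable line were exposed to compound titrations (5 concentrations) for 24 hours, with CCCP controls.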
SW480 rereplic: induces DNA re-replication in SW480 colon adenocarcinoma cells. SW480 DNA re-replication, Hoechst DNA content imaging, 48 h. Potency, µM (titrated, usually from 46.1 µM), inactives show at the top dose re-replication activation, usual class: activators. 340,000 compounds, 1.8% hits; also: % of control where 0% means no effect; nearly all actives have a fitted effect of over 55% in size
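Compounds, transferred as 23 nL by pin tool, were incubated with cells for 48 hr; DNA content per nucleus was then quantified by Hoechst staining and fluorescence plate imaging.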
KB-3-1 cytotox: KB-3-1 parental cell cytotoxicity | 400,000 compounds, 1.4% hits | Potency, µM (series often up to 46.1 µM), usual class: cytotoxic | KB-3-1 viability, CellTiter-Glo ATP luminescence, 72 h; also: % is scaled to controls: 0 for no effect and ±100 for the full control effect; nearly all actives have a fitted effect of over 60% in size
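Cytotoxicity in the drug-sensitive parental line KB-3-1 was scored as loss of CellTiter-Glo luminescence following 72 h incubation with compound. Values come from curve fitting of normalized concentration-response data.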
TSG101-PTAP inh: blocks PTAP/TSG101 interaction to inhibit HIV-1 budding; 340,000 tested, under 10 active; Potency, µM (top dose mostly 115 µM), for the others: top-dose activity change, negative = inhibition, hits mostly inhibitors; Q99816; Fluorescence polarization, FITC-PTAP peptide / Tsg101 binding; active = well fitted inhibition curve with a large enough effect in the main read-out, with a control signal flat, not every such curve was filed as active; inconclusive = small, poorly fitted or top-dose-only effect, or effect the other way, or a change in a side signal; inactive = no such curve, though single readings can be large or run the other way; also: % of control where 0% means no effect
Target sequence (Q99816 whole entry, looked up): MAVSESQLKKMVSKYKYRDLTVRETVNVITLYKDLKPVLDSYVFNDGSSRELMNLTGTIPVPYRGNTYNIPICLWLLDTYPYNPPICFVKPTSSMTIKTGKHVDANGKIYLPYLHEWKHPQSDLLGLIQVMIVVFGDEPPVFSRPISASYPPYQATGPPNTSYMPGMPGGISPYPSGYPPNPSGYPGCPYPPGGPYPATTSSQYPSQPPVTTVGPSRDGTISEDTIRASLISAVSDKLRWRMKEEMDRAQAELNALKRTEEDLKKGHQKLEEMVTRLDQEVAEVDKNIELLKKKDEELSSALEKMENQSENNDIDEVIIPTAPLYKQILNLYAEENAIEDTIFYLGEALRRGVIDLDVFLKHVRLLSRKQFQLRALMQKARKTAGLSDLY
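Tsg101 binding domain (10 uM final) was mixed with compound and a FITC-labeled PTAP peptide (50 nM final) in HEPES pH 7.5 buffer with NaCl, Tween 20, EDTA and TCEP; fluorescence polarization was read after 20 min at r.t.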
MCF10A rereplic: inducers of DNA re-replication in MCF 10A breast cells; Potency, µM (titrated, usually from 46.1 µM), inactives show top-dose activity, positive = re-replication, usual class: activators; 350,000 compounds, 2.9% hits; MCF 10A DNA re-replication, Hoechst nuclear intensity, 48 h; also: % of control where 0% means no effect; nearly all actives have a fitted effect of over 50% in size
An asterisk follows results filed as active; i = inactive; ? = inconclusive; . = no result given; ! = not active in a repeat; [ ] = remark or other dose. Unless noted, calls follow the shape of the dose curve; as a rule, active = well fitted curve in the direction sought with a large enough effect; inconclusive = small, poorly fitted or top-dose-only effect, or another doubt; inactive = no such curve, though single readings can be large; an effect the other way counts as inactive or inconclusive. Potency is read from the fitted curve at half-maximal effect.

SMILES	KB-V1 MDR tox	PINK1 expr mod	SW480 rereplic	KB-3-1 cytotox	TSG101-PTAP inh	MCF10A rereplic
CCc1ccc(CNC(=O)c2ccc(-n3c(C)cc4c3CCC(C)C4)cc2)cc1 (stereo unspecified)	i	4%	.	i	.	.
c1ccc(-c2onc(-c3ccco3)c2-c2ccc3[nH]ccc3c2)cc1	23µM*!	7%	-2%	?	-5%	?
CC(=O)Nc1cccc(C(=O)OCc2csc(CC(=O)Nc3ccccc3C)n2)c1	21µM*	2%	1%	i	0%	10%
Cn1c(=O)c(=O)n(C)c2cc(S(=O)(=O)N3CCC(Cc4ccccc4)CC3)ccc21	i	13%	-3%	i	-3%	8%
CCN1C(=O)C(CC(=O)Nc2ccc(OC)cc2)N(CCc2ccccc2F)C1=S (stereo unspecified)	i	?	2%	i	0%	?
COc1ccc(NC(=O)[C@H](Cc2c[nH]c3ccccc23)NC(=O)[C@@H]2Cc3ccccc3CN2)cc1	i	3%	?	i	0%	15µM*
Oc1ccc(Br)cc1-c1nc2cnccn2c1NC1CCCC1	23µM*	-3%	?	?	-13%	?
Cc1ccc(NC(=O)c2sc3ncnc(N(C)C4CCCCC4)c3c2C)c(C)c1	i	2%	.	i	.	.
Cc1ccc(NC(=O)C2CCN(S(=O)(=O)c3ccc4c(c3)OCCCO4)CC2)nc1	?	-1%	-6%	16µM*	-2%	10%
Cc1ccccc1-n1nc(CO)c(C(=O)NCC(c2ccccc2)c2ccccc2)n1	.	0%	.	.	.	.
CCN1CCCC1CNCc1cccc(OC)c1OCc1ccc(F)cc1 (stereo unspecified)	12µM*	-1%	2%	i	0%	15%
CCCCCCC[n+]1ccc(/C=C/c2c(C)[nH]c3ccccc23)cc1	i	.	.	0.65µM*	.	.
CC1CC(C)(C)CC2(C1)NC(=O)N(CC(=O)NC1CCCc3ccccc31)C2=O (stereo unspecified)	21µM*	6%	-1%	i	1%	1%
COc1ccc2c(c1)NC(c1cc(Cl)cc(Cl)c1O)c1cccn1-2 (stereo unspecified)	i	10%	-1%	i	16%	16%
Clc1ccc(-c2nnn3c2nc(N2CCCCC2)c2ccccc23)cc1	i	2%	.	i	.	.
COc1ccccc1/C=C/c1nc(C#N)c(N(C)C)o1	i	2%	?	i	-3%	23µM*
CCOC(=O)[C@]12CCC=C1N(Cc1cccc3ccccc13)C(=O)[C@H](CC(=O)NCCc1ccccc1OC)C2	15µM*	0%	.	?	.	.
COc1ccc2cc(C(N)=O)c(=Nc3ccccc3)oc2c1	i	2%	-8%	i	0%	-8%
Cc1cccc(NC(=O)c2ccc(N3CCCCC3)c([N+](=O)[O-])c2)n1	5.2µM*	5%	-5%	?	-3%	10µM*
Cc1ccc(NC(=O)c2c(N3CCCC3=O)c3cc(C)ccc3n2C)c(C)c1	i	0%	.	i	.	.
Cc1onc(-c2ccccc2Cl)c1C(=O)OCc1cnc(Cl)s1	?	0%	4%	i	-2%	23µM*
O=C(CCc1ccccc1)Nc1nncs1	i	0%	-10%	i	-2%	1%
CCCNC(=O)c1ccc2c(c1)N=C(C)c1c(C)ccc(C)c1S2	?	2%	.	0.82µM*	.	.
Cc1ccc2nc(SCc3ccc([N+](=O)[O-])cc3)nc(C)c2c1	i	24%[38.3 µM]	-3%	?	-6%	10%
CCOC(=O)C1CCN(C(=O)c2nn(-c3ccc(C)cc3)c(=O)n(C)c2=O)CC1	i	-1%	.	i	.	.
SMILES	KB-V1 MDR tox	PINK1 expr mod	SW480 rereplic	KB-3-1 cytotox	TSG101-PTAP inh	MCF10A rereplic
Cc1nn(Cc2ccccc2)c(C)c1NC(=O)CCCn1nc(C)c([N+](=O)[O-])c1C	23µM*	0%	15%	i	-4%	21%
Cc1ncc2c(c1CNC(=O)/C=C/c1cccs1)CCN(C(=O)c1c(C)noc1C)C2	.	0%	.	.	.	.
COc1ccc(N2CCN(CNC(=O)c3ccccc3)CC2)cc1	i	3%	-1%	i	-2%	0.92µM*
COc1ccc(-c2noc(C3CCCN(S(=O)(=O)c4ccc(C)c(Cl)c4)C3)n2)cc1OC (stereo unspecified)	3.7µM*	1%	2%	i	-1%	?
O=C(COc1ccc(S(=O)(=O)NC2CCCCC2)cc1Cl)N1CCN(c2ccccc2)CC1	5.8µM*	-5%[38.3 µM]	13%	i	-2%	25%
COc1ccc(C(CNC(=O)CCNS(=O)(=O)c2ccc(C)cc2)N2CCOCC2)cc1 (stereo unspecified)	i	1%	5.2µM*	i	-2%	12%
COc1ccc(CN2CCCC(n3cc(C(=O)NC4CCCC4)nn3)C2)c2ccccc12 (stereo unspecified)	.	1%	.	.	.	.
O=C(NCC1(N2CCOCC2)CCCC1)c1cnn(-c2nccc(-c3ccco3)n2)c1C1CC1	.	0%	.	.	.	.
Cn1c(=O)c2c(nc(Br)n2Cc2ccc3ccccc3c2)n(C)c1=O	2.6µM*	21%[38.3 µM]	0%	7.3µM*	-6%	?
COc1cccc(-c2nc(NCCN3CCOCC3)c3ccccc3n2)c1	.	0%	.	.	.	.
Cc1ccc(C(=O)c2cc([N+](=O)[O-])ccc2N2CCOCC2)cc1C	3.7µM*	0%	.	16µM*	-1%	?
CCC1CN(C(=O)N2CCC(C(=O)N3CCN(c4ccccc4F)CC3)CC2)c2ccccc2O1 (stereo unspecified)	.	1%	.	.	.	.
CCOC(=O)c1ccc(NC(=O)C(Cc2ccccc2)N2Cc3ccccc3C2=O)cc1 (stereo unspecified)	.	2%	.	.	.	.
COc1ccc2oc(=O)c(-c3cn4c(n3)sc3cc(F)ccc34)cc2c1	.	0%	.	.	.	.
O=C(CCSCc1ccccc1Cl)N1CCN(c2cccc(Cl)c2)CC1	21µM*!	1%	22%	i	2%	?
COc1ccc(CCn2c(=S)[nH]c(=O)c3[nH]cnc32)cc1OC	.	0%	.	.	.	.
COc1cccc(-c2nc(CSCC(=O)N3CCc4ccccc43)c(C)o2)c1	10µM*	-21%[38.3 µM]	0%	?	-1%	11%
O=C(NCC1Cc2cccc(-c3cccnc3)c2O1)c1cc(-c2ccccc2)n[nH]1 (stereo unspecified)	.	0%	.	.	.	.
